Assay in all cases: DAPPL (digital affinity profiling via proximity ligation, sequencing); 10 mM Tris-HCl pH 7.5, 50 mM NaCl, 1 mM DTT, 4% glycerol, room temperature, 30 min; GST-TFs on glutathione beads, 16-mer random dsDNA library, 0.1% formaldehyde crosslink after washing; high values mean tight binding
What all share (conditions): protein: recombinant; tags: N-terminal GST; dsDNA, one strand shown

Assay [1] addresses T1, ERF (Homo sapiens, UniProt P50548 1-548).
T1 sequence: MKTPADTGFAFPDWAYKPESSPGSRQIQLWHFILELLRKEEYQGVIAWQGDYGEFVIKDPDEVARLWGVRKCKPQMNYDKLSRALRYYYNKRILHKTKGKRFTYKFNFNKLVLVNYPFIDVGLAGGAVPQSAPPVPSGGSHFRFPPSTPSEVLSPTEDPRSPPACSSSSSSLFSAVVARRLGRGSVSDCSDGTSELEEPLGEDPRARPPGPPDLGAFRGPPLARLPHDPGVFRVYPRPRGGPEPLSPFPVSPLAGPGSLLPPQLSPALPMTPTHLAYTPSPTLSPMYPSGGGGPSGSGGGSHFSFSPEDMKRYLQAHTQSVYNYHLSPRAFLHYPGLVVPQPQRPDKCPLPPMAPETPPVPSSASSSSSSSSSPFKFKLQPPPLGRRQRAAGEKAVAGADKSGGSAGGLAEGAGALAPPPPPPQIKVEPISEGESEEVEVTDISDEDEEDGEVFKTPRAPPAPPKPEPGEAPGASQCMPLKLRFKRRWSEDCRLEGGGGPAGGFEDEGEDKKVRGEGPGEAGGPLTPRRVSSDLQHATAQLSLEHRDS
An outline of the steps:
(§1)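 A tag-only sample was pooled with DNA-barcoded human transcription factors that had been expressed in yeast as GST fusions and captured on glutathione beads. The pools were incubated for 30 min at room temperature with 200 nmole of a random double-stranded 16-mer DNA library in Tris/NaCl/DTT/glycerol buffer, then washed, crosslinked with 0.1% formaldehyde, proximity-ligated (BsaI/T4 ligase, 1 h, 37 °C), PCR-amplified and sequenced on an Illumina NextSeq500. Binding signal is each hexamer's read frequency for a factor divided by its frequency for the tag-only sample.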

The target in assay [2] is T2, ETV3L (Homo sapiens, UniProt Q6ZN32 1-361).
T2 sequence: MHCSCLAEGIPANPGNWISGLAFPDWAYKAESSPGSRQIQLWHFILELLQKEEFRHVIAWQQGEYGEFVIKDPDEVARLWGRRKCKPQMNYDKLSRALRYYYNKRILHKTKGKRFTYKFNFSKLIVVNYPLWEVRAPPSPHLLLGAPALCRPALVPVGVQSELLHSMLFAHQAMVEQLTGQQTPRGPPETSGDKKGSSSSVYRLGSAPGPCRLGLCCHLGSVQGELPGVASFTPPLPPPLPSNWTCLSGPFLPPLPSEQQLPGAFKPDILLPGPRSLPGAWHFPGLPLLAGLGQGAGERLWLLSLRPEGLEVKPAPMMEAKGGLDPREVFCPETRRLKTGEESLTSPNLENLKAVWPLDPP
An outline of the steps:
as §1

The target in assay [3] is T3, ETS2 (Homo sapiens, UniProt P15036 1-469).
T3 sequence: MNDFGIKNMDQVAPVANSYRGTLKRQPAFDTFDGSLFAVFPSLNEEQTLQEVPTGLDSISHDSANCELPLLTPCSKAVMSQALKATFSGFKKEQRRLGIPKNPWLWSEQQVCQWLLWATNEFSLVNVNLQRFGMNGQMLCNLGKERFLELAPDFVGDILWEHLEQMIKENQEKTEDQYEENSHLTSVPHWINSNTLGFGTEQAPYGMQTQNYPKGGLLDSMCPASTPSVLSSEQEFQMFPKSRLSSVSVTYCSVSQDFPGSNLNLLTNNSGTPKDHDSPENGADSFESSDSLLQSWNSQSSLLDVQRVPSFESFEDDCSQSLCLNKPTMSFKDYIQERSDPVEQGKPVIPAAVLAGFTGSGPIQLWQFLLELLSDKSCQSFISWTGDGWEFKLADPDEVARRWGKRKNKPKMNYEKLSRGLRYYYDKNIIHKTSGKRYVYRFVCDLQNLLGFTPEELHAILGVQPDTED
The method, boiled down:
as §1

Assay [4] concerns the target T4, SPDEF (Homo sapiens, UniProt O95238 1-335).
T4 sequence: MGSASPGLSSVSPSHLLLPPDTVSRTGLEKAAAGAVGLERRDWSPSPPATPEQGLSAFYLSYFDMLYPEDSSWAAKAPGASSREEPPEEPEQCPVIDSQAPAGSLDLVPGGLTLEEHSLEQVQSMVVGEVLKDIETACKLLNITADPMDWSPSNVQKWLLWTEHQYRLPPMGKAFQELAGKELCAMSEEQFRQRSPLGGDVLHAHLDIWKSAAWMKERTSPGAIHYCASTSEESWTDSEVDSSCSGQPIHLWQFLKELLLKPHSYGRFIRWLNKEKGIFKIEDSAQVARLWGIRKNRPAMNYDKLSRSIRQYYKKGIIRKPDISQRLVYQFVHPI
The method, boiled down:
as §1

The target in assay [5] is T5, ETV7 (Homo sapiens, UniProt Q9Y603 1-341).
T5 sequence: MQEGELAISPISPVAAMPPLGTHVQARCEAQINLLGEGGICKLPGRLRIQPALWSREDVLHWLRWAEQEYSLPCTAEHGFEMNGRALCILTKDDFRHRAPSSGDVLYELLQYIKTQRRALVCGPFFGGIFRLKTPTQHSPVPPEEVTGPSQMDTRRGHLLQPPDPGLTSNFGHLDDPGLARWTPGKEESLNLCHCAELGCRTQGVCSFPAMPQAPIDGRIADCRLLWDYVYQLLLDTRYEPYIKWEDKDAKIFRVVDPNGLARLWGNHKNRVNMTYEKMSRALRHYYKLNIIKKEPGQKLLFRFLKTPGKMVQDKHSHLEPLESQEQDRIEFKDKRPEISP
The method, boiled down: as §1

The target of assay [6] is T6, ELF5 (Homo sapiens, UniProt Q9UKW6-2 1-255).
T6 sequence: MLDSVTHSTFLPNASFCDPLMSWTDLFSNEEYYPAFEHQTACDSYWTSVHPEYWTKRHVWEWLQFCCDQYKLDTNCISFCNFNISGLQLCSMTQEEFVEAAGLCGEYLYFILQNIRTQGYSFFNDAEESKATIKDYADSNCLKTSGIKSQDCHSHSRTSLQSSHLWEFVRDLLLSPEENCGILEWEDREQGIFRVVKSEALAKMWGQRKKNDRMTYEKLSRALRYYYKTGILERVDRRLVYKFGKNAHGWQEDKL
An outline of the steps:
as §1

The target in assay [7] is T7, ETV3 (Homo sapiens, UniProt P41162-2 1-143).
T7 sequence: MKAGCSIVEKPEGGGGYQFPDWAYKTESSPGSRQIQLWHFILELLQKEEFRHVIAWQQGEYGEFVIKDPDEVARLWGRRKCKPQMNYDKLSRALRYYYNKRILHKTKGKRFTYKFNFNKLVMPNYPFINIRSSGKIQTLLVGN
The method, boiled down: as §1

The target in assay [8] is ETV6 (Homo sapiens, UniProt P41212 1-452). An outline of the steps:
as §1

ETV6, sequence (P41212 whole entry): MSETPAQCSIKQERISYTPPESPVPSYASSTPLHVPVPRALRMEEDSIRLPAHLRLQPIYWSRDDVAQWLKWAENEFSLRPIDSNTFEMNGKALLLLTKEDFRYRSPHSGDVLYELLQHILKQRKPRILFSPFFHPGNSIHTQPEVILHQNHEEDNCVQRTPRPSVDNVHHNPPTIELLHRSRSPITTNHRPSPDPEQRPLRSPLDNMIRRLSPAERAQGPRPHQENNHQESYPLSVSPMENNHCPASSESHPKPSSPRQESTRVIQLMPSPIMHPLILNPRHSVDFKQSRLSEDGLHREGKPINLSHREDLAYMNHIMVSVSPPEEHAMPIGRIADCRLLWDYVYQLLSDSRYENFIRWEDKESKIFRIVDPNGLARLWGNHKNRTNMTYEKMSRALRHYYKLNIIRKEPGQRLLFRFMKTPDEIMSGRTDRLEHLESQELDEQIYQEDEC

In the case of TAATGG, the binding signal is 1.17 fold enrichment (6-mer frequency, TF over GST control) in assay [1]; 1.23 fold enrichment (6-mer frequency, TF over GST control) in assay [2]; 1.28 fold enrichment (6-mer frequency, TF over GST control) in assay [3]; 1.22 fold enrichment (6-mer frequency, TF over GST control) in assay [4]; 1.2 fold enrichment (6-mer frequency, TF over GST control) in assay [5]; 1.32 fold enrichment (6-mer frequency, TF over GST control) in assay [6]. Besides, the binding signal is 1.28 fold enrichment (6-mer frequency, TF over GST control) in assay [7] and 1.31 fold enrichment (6-mer frequency, TF over GST control) in assay [8].
Regarding ACATTG, the binding signal in assay [1] was 1.26 fold enrichment (6-mer frequency, TF over GST control); in assay [2] it was 1.18 fold enrichment (6-mer frequency, TF over GST control); in assay [3], 1.17 fold enrichment (6-mer frequency, TF over GST control); in assay [4], 1.12 fold enrichment (6-mer frequency, TF over GST control); in assay [5], 1.2 fold enrichment (6-mer frequency, TF over GST control); in assay [6], 1.07 fold enrichment (6-mer frequency, TF over GST control). Also, the binding signal in assay [7] was 1.1 fold enrichment (6-mer frequency, TF over GST control); in assay [8], 1.21 fold enrichment (6-mer frequency, TF over GST control).
For GCGTTC, the binding signal in assay [1] is 1.11 fold enrichment (6-mer frequency, TF over GST control); in assay [2], 1.15 fold enrichment (6-mer frequency, TF over GST control); in assay [3], 1.21 fold enrichment (6-mer frequency, TF over GST control); in assay [4], 1.02 fold enrichment (6-mer frequency, TF over GST control); in assay [5], 1.23 fold enrichment (6-mer frequency, TF over GST control); in assay [6], 1.03 fold enrichment (6-mer frequency, TF over GST control). Moreover, the binding signal in assay [7] was 1.11 fold enrichment (6-mer frequency, TF over GST control); in assay [8], 1.12 fold enrichment (6-mer frequency, TF over GST control).
For the sequence CTCCCT, the binding signal in assay [1] is 1.72 fold enrichment (6-mer frequency, TF over GST control); in assay [2], 1.54 fold enrichment (6-mer frequency, TF over GST control); in assay [3], 1.57 fold enrichment (6-mer frequency, TF over GST control); in assay [4] it was 1.53 fold enrichment (6-mer frequency, TF over GST control); in assay [5] it was 1.52 fold enrichment (6-mer frequency, TF over GST control); in assay [6] it was 1.41 fold enrichment (6-mer frequency, TF over GST control). Moreover, the binding signal in assay [7] was 1.55 fold enrichment (6-mer frequency, TF over GST control); in assay [8], 1.37 fold enrichment (6-mer frequency, TF over GST control).
For AGTATC, the binding signal was 1.12 fold enrichment (6-mer frequency, TF over GST control) in assay [1]; 1.09 fold enrichment (6-mer frequency, TF over GST control) in assay [2]; 1.18 fold enrichment (6-mer frequency, TF over GST control) in assay [3]; 1.14 fold enrichment (6-mer frequency, TF over GST control) in assay [4]; 1.13 fold enrichment (6-mer frequency, TF over GST control) in assay [5]; 1.23 fold enrichment (6-mer frequency, TF over GST control) in assay [6]. Besides, the binding signal in assay [7] was 1.13 fold enrichment (6-mer frequency, TF over GST control); in assay [8] it was 1.19 fold enrichment (6-mer frequency, TF over GST control).
For ACGTAC, the binding signal was 1.16 fold enrichment (6-mer frequency, TF over GST control) in assay [1]; 1.12 fold enrichment (6-mer frequency, TF over GST control) in assay [2]; 1.19 fold enrichment (6-mer frequency, TF over GST control) in assay [3]; 1.13 fold enrichment (6-mer frequency, TF over GST control) in assay [4]; 1.24 fold enrichment (6-mer frequency, TF over GST control) in assay [5]; 1.15 fold enrichment (6-mer frequency, TF over GST control) in assay [6]. The binding signal in assay [7] is 1.12 fold enrichment (6-mer frequency, TF over GST control); in assay [8], 1.25 fold enrichment (6-mer frequency, TF over GST control).
Regarding AAGCTA, the binding signal in assay [1] was 1.18 fold enrichment (6-mer frequency, TF over GST control); in assay [2], 1.2 fold enrichment (6-mer frequency, TF over GST control); in assay [3] it was 1.14 fold enrichment (6-mer frequency, TF over GST control); in assay [4] it was 1.16 fold enrichment (6-mer frequency, TF over GST control); in assay [5], 1.2 fold enrichment (6-mer frequency, TF over GST control); in assay [6] it was 1.11 fold enrichment (6-mer frequency, TF over GST control). The binding signal in assay [7] is 1.2 fold enrichment (6-mer frequency, TF over GST control); in assay [8], 1.1 fold enrichment (6-mer frequency, TF over GST control).
Take TACGGC: the binding signal in assay [1] was 1.32 fold enrichment (6-mer frequency, TF over GST control); in assay [2], 1.26 fold enrichment (6-mer frequency, TF over GST control); in assay [3] it was 1.22 fold enrichment (6-mer frequency, TF over GST control); in assay [4], 1.18 fold enrichment (6-mer frequency, TF over GST control); in assay [5], 1.13 fold enrichment (6-mer frequency, TF over GST control); in assay [6], 1.2 fold enrichment (6-mer frequency, TF over GST control). Besides, the binding signal in assay [7] is 1.21 fold enrichment (6-mer frequency, TF over GST control); in assay [8], 1.2 fold enrichment (6-mer frequency, TF over GST control).

The values above are taken from article PMC7862700, “An all-to-all approach to the identification of sequence-specific readers for epigenetic DNA modifications on cytosine”.
